Measured values published in the supplement of paper PMC10849652.
Targets with a hit are over-represented here; the source holds about 7,900 in all. About 0.6% of all pairs of compound and target were hits.

Columns and labels:
Assay in all cases: log2 fold change, soluble protein after heating vs DMSO (PISA); higher = thermal stabilisation; K562 cells, 10 uM, 30 min; active = over 0.2 and 3.5 SD of the protein, either way, in both replicates (recomputed)
[1] = compound: C#Cc1cccc(Nc2ncnc3cc(OCCOC)c(OCCOC)cc23)c1 [erlotinib]
How it was run: (§1)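 K562 cells (2×10^6 cells/mL) were treated with 10 μM compound for 30 min, and aliquots were heated for 3 min over 48°C-58°C. Pooled aliquots were extracted in PBS with 0.5% NP-40 at 4°C, and the supernatant after 21,000xg for 90 min was measured by TMTpro 16plex LC-MS/MS with channel sums equalised. Reported thermal stability, relative to control samples and from duplicates, is a log2 fold change.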

[2] = compound: C/C(=N\NC(=O)C1=CC(=CC=C1)S(=O)(=O)N2CCOCC2)/C3=C(C=CC(=C3)Cl)O
How it was run: as §1

[3] = compound: C1=CC(=C(C=C1Cl)C2=NC3=NC=CN=C3C(=N2)NC4=CC=NC=C4)F
How it was run: as §1

[4] = compound: C1=CC(=CC=C1C2=NC3=C(N2)C=C(C=C3)C(=O)N)OC4=CC=C(C=C4)Cl
How it was run: as §1

[5] = compound: C1=CC2=C(C=CC(=C2)/C=C\3/C(=O)NC(=NCC4=CC=CS4)S3)N=C1
How it was run: as §1

[6] = compound: C1=CC2=NC=CN=C2C=C1/C=C/3\C(=O)NC(=O)S3
How it was run: as §1

[7] = compound: C1=CC=C(C=C1)C2=NC(=C(N2)C3=CC=NC=C3)C4=CC(=C(C=C4)Cl)O
How it was run: as §1

[8] = compound: C1=CC=C2C(=C1)C3=NNC4=CC=CC(=C43)C2=O
How it was run: as §1

[9] = compound: C1CCN(C1)C(=O)NC2=CC=CC(=C2)NC3=NC=C(C(=N3)NCCC4=CN=CN4)Br
How it was run: as §1

[10] = compound: C1CN(CCC1(CC2=CC=C(C=C2)Cl)N)C3=NC=NC4=C3C=CN4
How it was run: as §1

Measured: log2 fold change

STARD3NL (UniProt O95772)
UniProt O95772, sequence (O95772 whole entry, looked up): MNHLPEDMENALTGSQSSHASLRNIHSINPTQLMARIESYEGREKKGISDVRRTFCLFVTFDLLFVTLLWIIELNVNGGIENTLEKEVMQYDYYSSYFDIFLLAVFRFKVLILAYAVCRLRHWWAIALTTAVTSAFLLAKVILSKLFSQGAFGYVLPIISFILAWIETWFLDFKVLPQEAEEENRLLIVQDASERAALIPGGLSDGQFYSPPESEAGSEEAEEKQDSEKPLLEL
inactive: [1] 0.004 | [2] -0.107 | [3] -0.004 | [4] -0.003 | [5] 0.169 | [6] 0.048 | [7] 0.11 | [8] 0.103 | [9] -0.013 | [10] 0.015

SLC29A3 (UniProt Q9BZD2)
inactive: [1] 0.155 | [2] 0.024 | [3] 0.028 | [4] 0.043 | [5] 0.042 | [6] 0.098 | [7] 0.064 | [8] 0 | [9] 0.074 | [10] 0.052

STARD3 (UniProt Q14849)
UniProt Q14849, sequence (Q14849 whole entry, looked up): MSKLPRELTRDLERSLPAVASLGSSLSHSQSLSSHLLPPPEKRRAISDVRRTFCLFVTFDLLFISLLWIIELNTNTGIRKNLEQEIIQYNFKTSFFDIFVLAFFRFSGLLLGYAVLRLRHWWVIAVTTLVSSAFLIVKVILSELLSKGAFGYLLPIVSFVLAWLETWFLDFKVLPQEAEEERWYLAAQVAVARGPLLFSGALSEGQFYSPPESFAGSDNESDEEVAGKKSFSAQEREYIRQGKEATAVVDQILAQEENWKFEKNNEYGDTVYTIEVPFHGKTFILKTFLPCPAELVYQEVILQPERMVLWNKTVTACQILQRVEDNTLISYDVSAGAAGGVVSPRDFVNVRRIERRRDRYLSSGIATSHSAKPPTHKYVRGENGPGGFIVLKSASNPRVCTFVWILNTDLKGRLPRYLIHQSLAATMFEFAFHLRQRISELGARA
inactive: [1] -0.073 | [2] 0.133 | [3] -0.05 | [4] 0.022 | [5] -0.095 | [6] 0.058 | [7] -0.028 | [8] 0.197 | [9] 0.059 | [10] 0.04

TM9SF2 (UniProt Q99805)
inactive: [1] 0.012 | [2] 0.025 | [3] 0.037 | [4] -0.006 | [5] 0.027 | [6] -0.021 | [7] 0.04 | [8] 0.009 | [9] -0.04 | [10] 0.063

SLC27A1 (UniProt Q6PCB7)
active: [9] -0.411
inactive: [1] -0.003 | [2] -0.053 | [3] 0.055 | [4] -0.008 | [5] 0.061 | [6] 0 | [7] 0.016 | [8] 0.012 | [10] -0.064

TBRG4 (UniProt Q969Z0)
inactive: [1] 0.072 | [2] 0.18 | [3] 0.046 | [4] -0.154 | [5] 0.063 | [6] -0.056 | [7] 0.056 | [8] -0.201 | [9] -0.07 | [10] -0.036

SUPT16H (UniProt Q9Y5B9)
inactive: [1] 0.177 | [2] 0.25 | [3] 0.091 | [4] -0.012 | [5] 0.155 | [6] 0 | [7] 0.064 | [8] 0.098 | [9] -0.098 | [10] -0.011

TGFBRAP1 (UniProt Q8WUH2)
inactive: [1] 0.064 | [2] 0.217 | [3] -0.046 | [4] -0.119 | [5] 0.084 | [6] 0.062 | [7] 0.194 | [8] 0.121 | [9] -0.06 | [10] -0.053

SLC6A6 (UniProt P31641)
UniProt P31641, sequence (P31641 whole entry, looked up): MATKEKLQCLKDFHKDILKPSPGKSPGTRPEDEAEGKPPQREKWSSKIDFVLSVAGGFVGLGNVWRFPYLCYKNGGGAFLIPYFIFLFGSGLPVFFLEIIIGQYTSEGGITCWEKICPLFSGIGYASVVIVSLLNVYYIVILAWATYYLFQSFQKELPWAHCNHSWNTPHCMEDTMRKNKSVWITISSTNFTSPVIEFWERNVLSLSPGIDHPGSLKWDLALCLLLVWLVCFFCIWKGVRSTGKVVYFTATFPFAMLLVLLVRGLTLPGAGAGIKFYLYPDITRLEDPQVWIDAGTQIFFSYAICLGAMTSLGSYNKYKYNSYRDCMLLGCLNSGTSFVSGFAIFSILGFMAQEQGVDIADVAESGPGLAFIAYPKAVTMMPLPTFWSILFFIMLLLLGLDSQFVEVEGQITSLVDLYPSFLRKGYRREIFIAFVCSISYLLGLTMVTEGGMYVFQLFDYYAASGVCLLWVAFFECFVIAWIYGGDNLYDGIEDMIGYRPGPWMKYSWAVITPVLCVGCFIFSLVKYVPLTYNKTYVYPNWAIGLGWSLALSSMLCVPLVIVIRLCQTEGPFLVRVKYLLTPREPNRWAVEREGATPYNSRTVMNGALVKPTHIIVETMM
inactive: [1] 0.001 | [2] 0.013 | [3] 0.123 | [4] -0.005 | [5] 0.003 | [6] 0.055 | [7] 0.007 | [8] -0.054 | [9] 0.087 | [10] 0.083

TAOK1 (UniProt Q7L7X3)
inactive: [1] 0.006 | [2] 0.045 | [3] -0.027 | [4] 0.09 | [5] -0.033 | [6] 0.009 | [7] -0.009 | [8] -0.007 | [9] -0.005 | [10] -0.01

SLC35F6 (UniProt Q8N357)
inactive: [1] 0.12 | [2] -0.078 | [3] -0.008 | [4] -0.067 | [5] -0.013 | [6] -0.047 | [8] -0.024 | [9] -0.057 | [10] 0.122
active: [7] 0.417

SP1 (UniProt P08047)
inactive: [1] -0.055 | [2] -0.03 | [3] -0.046 | [4] 0.043 | [5] 0.006 | [6] 0.01 | [7] 0.001 | [8] -0.031 | [9] 0.047 | [10] -0.019

STAT3 (UniProt P40763)
inactive: [1] -0.023 | [2] 0.147 | [3] 0.026 | [4] 0.007 | [5] 0.031 | [6] 0.031 | [7] 0.011 | [8] -0.001 | [9] -0.01 | [10] -0.036

SMAP2 (UniProt Q8WU79)
inactive: [1] -0.044 | [2] 0.13 | [3] -0.005 | [4] -0.032 | [5] -0.029 | [6] 0.019 | [7] -0.015 | [8] 0.017 | [9] -0.086 | [10] 0.038

SMCHD1 (UniProt A6NHR9)
UniProt A6NHR9, sequence (A6NHR9 whole entry, looked up): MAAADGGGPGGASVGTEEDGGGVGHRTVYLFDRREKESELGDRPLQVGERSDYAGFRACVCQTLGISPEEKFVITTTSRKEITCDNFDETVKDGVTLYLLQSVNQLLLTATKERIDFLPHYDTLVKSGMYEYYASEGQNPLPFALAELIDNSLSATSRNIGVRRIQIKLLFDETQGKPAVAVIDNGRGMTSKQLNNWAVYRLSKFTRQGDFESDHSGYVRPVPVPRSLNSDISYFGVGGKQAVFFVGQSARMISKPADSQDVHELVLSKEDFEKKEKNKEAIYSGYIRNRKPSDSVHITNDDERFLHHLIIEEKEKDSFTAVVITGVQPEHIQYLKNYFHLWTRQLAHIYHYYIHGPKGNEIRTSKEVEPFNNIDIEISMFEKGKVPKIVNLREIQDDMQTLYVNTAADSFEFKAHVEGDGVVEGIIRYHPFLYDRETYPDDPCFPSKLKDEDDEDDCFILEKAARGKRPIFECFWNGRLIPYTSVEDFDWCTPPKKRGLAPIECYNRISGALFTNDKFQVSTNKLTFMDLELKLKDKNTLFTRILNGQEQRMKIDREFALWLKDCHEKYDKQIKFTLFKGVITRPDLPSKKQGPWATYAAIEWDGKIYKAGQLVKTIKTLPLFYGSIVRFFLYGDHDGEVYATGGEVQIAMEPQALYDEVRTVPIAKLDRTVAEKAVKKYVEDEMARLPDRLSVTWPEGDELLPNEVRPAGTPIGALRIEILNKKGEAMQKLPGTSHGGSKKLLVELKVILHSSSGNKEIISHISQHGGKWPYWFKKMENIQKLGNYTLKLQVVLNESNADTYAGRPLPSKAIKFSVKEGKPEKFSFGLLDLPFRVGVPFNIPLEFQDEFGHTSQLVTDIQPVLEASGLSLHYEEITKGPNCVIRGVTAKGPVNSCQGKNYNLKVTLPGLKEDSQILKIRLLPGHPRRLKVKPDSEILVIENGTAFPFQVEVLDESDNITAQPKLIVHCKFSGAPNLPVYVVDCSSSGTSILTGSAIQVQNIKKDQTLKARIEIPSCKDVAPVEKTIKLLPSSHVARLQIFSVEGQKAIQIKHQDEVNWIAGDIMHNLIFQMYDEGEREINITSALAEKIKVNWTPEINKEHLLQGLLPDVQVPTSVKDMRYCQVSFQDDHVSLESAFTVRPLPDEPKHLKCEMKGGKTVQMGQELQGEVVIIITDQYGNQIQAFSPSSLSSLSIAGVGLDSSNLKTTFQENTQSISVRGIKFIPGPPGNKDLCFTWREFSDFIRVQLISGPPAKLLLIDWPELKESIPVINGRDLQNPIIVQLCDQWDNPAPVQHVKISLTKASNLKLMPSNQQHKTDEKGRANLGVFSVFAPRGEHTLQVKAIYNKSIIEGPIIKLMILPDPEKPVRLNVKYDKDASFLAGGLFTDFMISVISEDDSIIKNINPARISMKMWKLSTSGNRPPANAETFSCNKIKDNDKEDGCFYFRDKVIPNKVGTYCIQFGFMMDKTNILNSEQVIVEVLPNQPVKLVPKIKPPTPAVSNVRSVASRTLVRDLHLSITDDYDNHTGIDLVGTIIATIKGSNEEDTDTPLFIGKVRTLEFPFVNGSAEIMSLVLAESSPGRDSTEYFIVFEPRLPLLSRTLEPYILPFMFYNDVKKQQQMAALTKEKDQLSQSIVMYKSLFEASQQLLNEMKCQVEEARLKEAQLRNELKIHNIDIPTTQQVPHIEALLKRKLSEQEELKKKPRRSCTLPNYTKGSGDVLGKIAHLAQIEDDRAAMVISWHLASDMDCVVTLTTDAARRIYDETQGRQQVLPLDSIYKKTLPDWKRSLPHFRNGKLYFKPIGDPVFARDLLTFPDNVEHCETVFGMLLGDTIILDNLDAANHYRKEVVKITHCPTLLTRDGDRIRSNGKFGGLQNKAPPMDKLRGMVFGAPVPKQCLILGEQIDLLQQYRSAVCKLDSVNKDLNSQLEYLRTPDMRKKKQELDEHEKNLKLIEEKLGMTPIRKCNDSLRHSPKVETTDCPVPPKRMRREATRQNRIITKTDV
active: [10] -0.564
inactive: [1] 0.006 | [2] 0.171 | [3] -0.272 | [4] 0.043 | [5] 0.325 | [6] 0.046 | [7] -0.007 | [8] -0.422 | [9] -0.153

STAM2 (UniProt O75886)
inactive: [1] -0.026 | [2] 0.081 | [3] 0.036 | [4] -0.031 | [5] 0.022 | [6] 0.01 | [7] 0.002 | [8] -0.006 | [9] -0.047 | [10] -0.025

TIMM44 (UniProt O43615)
inactive: [1] -0.012 | [2] 0.026 | [3] 0.054 | [4] -0.007 | [5] 0.024 | [6] 0.041 | [7] 0.042 | [8] 0.012 | [9] 0.028 | [10] -0.029

SUMO1 (UniProt P63165)
inactive: [1] -0.126 | [2] 0.167 | [3] 0.006 | [4] -0.06 | [5] 0.182 | [6] 0.043 | [7] 0.045 | [8] -0.06 | [9] 0.211 | [10] 0.033

TANK (UniProt Q92844)
inactive: [1] -0.019 | [2] -0.031 | [3] 0.101 | [4] -0.048 | [5] 0.002 | [6] 0.053 | [7] -0.024 | [8] -0.028 | [9] 0.014 | [10] 0.01

SLC25A38 (UniProt Q96DW6)
inactive: [1] 0.007 | [2] -0.001 | [3] -0.023 | [4] -0.036 | [5] 0.129 | [6] 0.054 | [7] 0.023 | [8] 0.005 | [9] -0.005 | [10] 0.055

SNRPD3 (UniProt P62318)
UniProt P62318, sequence (P62318 whole entry, looked up): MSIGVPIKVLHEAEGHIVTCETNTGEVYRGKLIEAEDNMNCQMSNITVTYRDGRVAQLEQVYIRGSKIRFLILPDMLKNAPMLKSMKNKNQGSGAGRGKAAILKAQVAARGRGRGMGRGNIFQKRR
inactive: [1] -0.019 | [2] -0.02 | [3] -0.04 | [4] -0.038 | [5] 0.012 | [6] 0.079 | [7] -0.113 | [8] -0.076 | [9] 0.068 | [10] -0.012

SNRNP27 (UniProt Q8WVK2)
inactive: [1] 0.026 | [2] -0.021 | [3] 0.052 | [4] 0.015 | [5] 0.015 | [6] 0.045 | [7] -0.165 | [8] -0.027 | [9] 0.061 | [10] 0.035

TAOK3 (UniProt Q9H2K8)
UniProt Q9H2K8, sequence (Q9H2K8 whole entry, looked up): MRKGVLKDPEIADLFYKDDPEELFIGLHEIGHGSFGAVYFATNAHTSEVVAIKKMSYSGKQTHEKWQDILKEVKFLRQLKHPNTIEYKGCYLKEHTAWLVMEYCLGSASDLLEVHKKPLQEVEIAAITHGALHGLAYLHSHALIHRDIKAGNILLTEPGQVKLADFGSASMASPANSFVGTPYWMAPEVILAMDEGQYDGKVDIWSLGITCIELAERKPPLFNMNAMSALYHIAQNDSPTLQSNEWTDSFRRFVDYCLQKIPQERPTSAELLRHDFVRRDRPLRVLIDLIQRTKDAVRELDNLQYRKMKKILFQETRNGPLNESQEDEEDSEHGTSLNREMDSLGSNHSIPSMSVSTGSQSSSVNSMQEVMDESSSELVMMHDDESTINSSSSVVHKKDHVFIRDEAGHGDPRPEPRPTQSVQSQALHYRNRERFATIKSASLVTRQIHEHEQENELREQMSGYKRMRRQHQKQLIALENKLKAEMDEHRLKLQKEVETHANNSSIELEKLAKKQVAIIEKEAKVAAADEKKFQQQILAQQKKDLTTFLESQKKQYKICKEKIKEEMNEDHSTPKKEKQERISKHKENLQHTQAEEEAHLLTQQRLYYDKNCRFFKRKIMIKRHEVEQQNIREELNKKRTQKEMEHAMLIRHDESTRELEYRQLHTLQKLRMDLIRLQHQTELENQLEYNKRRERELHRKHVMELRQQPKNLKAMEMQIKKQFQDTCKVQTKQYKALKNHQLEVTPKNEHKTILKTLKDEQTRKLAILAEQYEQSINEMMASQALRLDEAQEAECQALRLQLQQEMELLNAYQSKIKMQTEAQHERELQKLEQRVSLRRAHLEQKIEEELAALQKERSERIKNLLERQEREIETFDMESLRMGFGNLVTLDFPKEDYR
inactive: [1] -0.017 | [2] 0.08 | [3] 0.009 | [4] 0.037 | [5] 0.02 | [6] 0.018 | [7] 0.018 | [8] -0.007 | [9] -0.044 | [10] 0.007

TIMM13 (UniProt Q9Y5L4)
UniProt Q9Y5L4, sequence (Q9Y5L4 whole entry, looked up): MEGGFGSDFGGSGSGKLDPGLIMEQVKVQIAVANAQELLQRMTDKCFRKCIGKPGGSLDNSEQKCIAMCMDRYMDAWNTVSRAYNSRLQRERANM
inactive: [1] 0.018 | [2] 0 | [3] 0.315 | [4] 0 | [5] 0.003 | [6] 0.111 | [7] 0.063 | [8] -0.005 | [9] -0.025 | [10] -0.006

STK38L (UniProt Q9Y2H1)
inactive: [1] -0.005 | [2] 0.018 | [3] 0.05 | [4] 0.031 | [5] -0.015 | [6] 0.046 | [7] -0.368 | [8] 0.102 | [9] 0.008 | [10] -0.041

SSRP1 (UniProt Q08945)
inactive: [1] -0.018 | [2] 0.143 | [3] 0.005 | [4] 0.014 | [5] 0.029 | [6] 0.022 | [7] -0.016 | [8] -0.029 | [9] -0.052 | [10] 0.009

TLK2 isoform 2 (UniProt Q86UE8)
inactive: [1] 0 | [2] 0.008 | [3] 0.04 | [4] 0.074 | [5] -0.041 | [6] -0.016 | [7] 0.064 | [8] 0 | [9] 0.017 | [10] -0.048

TEX264 (UniProt Q9Y6I9)
UniProt Q9Y6I9, sequence (Q9Y6I9 whole entry, looked up): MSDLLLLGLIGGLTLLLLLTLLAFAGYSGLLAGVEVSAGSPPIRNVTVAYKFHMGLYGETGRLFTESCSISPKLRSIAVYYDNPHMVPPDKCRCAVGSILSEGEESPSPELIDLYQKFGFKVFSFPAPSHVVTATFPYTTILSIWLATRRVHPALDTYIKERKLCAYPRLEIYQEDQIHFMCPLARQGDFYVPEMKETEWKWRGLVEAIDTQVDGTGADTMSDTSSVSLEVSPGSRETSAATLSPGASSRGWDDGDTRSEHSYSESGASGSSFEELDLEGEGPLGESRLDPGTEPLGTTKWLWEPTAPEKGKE
active: [4] 0.769
inactive: [1] 0.099 | [2] 0.024 | [3] 0.034 | [5] 0.325 | [6] 0 | [7] 0.203 | [8] 0.349 | [9] 0.033 | [10] 0

SSX2 (UniProt Q16385)
inactive: [1] -0.068 | [2] -0.078 | [3] -0.023 | [4] 0.038 | [5] 0.175 | [6] 0.044 | [7] -0.032 | [8] -0.035 | [9] -0.022 | [10] -0.004

SNX11 (UniProt Q9Y5W9)
UniProt Q9Y5W9, sequence (Q9Y5W9 whole entry, looked up): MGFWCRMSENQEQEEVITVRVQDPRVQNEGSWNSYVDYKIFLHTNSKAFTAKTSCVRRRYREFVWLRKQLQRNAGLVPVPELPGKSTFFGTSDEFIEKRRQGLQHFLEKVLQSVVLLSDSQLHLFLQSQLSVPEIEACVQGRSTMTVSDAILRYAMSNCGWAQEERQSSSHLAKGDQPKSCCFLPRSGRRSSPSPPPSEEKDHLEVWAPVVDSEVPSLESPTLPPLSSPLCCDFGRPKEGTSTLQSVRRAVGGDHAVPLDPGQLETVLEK
inactive: [1] 0.034 | [2] -0.029 | [3] 0.035 | [4] 0.037 | [5] -0.048 | [6] -0.028 | [7] -0.035 | [8] -0.042 | [9] -0.079 | [10] 0.071
